Bioassay records deposited in PubChem by several laboratories.
Compounds with a hit are over-represented: about 28% of the library has one in this group of screens.
CYP2C19 act: human CYP2C19 activators, primary screen, biochemical, luminescence | Cytochrome P450 2C19 (Homo sapiens), P33261 | recombinant CYP2C19, luciferin-H EGE luminescence; active compounds read high; 0 = fully inhibited enzyme, 1 = untreated enzyme | activation factor at 5 µM | 96,000 tested, under 10 active;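 active = activation factor of at least 2 at 5 µM in the primary screen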
PLK1 inh: human PLK1 kinase inhibitors, primary screen, biochemical, TR-FRET; Serine/threonine-protein kinase PLK1 (Homo sapiens), P53350; 0.53% of 97,000 active; AID 619, 2007; recombinant PLK1 kinase, TR-FRET peptide phosphorylation; inhibition, % at 10 µM;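 active = inhibition of 50% or more in the single-concentration screen; inactive = inhibition below 50%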
Target sequence (P53350 whole entry, looked up): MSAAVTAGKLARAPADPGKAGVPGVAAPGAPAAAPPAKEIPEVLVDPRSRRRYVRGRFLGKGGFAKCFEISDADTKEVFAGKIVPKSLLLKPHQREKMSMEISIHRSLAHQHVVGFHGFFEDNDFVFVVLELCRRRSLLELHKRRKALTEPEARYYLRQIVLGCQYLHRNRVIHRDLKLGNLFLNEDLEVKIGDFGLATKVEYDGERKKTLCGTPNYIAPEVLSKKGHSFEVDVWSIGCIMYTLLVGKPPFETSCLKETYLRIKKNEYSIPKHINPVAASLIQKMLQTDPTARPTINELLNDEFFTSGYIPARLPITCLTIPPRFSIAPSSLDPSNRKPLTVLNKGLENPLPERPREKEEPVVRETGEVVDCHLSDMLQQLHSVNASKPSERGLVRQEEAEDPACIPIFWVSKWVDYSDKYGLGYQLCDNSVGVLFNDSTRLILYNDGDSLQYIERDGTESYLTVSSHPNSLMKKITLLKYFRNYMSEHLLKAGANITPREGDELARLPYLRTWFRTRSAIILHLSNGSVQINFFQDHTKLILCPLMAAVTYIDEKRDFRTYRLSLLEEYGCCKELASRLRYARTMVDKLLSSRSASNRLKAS
CYP2C9 inh: blockers of cytochrome P450 2C9 activity – biochemical, luminescence, ADME assay, primary screen; 20% of 96,000 active; P11712; CYP2C9 Supersomes, luciferin-H conversion; inhibition, % at 5 µM;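 active = blocking of liver enzyme CYP2C9 beyond about 50% at 5 µM, limit read from the data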
Plk1 PBD FP: Plk1 polo box domain binding inhibitors, primary screen, biochemical, fluorescence polarization | inhibition, %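 (tested at about 20 µM)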 | 0.13% of 97,000 active | Plk1 PBD phosphopeptide binding; in the data active = inhibition above about 34%, passing the limit was not always enough
CYP2C9 act: human CYP2C9 activators, primary screen, biochemical, luminescence; activation factor at 5 µM; recombinant CYP2C9, luciferin-H conversion; active compounds read high; factor 1 = untreated enzyme, 0 = blocked; Cytochrome P450 2C9 (Homo sapiens), P11712; 1.4% of 96,000 active;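 active = activation factor of 2 or more for CYP2C9 at a 5 µM dose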
CYP2C19 inh: blockers of cytochrome P450 2C19 activity – biochemical, luminescence, ADME assay, primary screen; P33261; CYP2C19 Supersomes, luciferin-H EGE luminescence, 30 min; inhibition, % at 5 µM; 21% of 96,000 active; AID 778, 2007;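 active = CYP2C19 inhibition above a set limit at 5 µM in the primary screen, cut at about 50% in these data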
Each line names hits and unclear results; the compound was inactive in the other large screens.

COC(=O)N1CCN(S(=O)(=O)c2ccc(F)cc2)CC1	none (no result: CYP2C19 act, CYP2C9 inh, CYP2C9 act, CYP2C19 inh)
Cc1ccc(OCc2nnc(SCC(=O)Nc3cc(C)on3)n2C)cc1	none
Cc1ccc(C)c(C(=O)NCc2ccncc2)c1	CYP2C9 inh 53.7
CCCC(c1nnnn1CCOC)N1CCN(C(=O)c2ccco2)CC1 (stereo not given)	CYP2C19 inh 50.3
CCn1c(N2CCN(C(=S)NCC(C)C)CC2)nc2ccccc21	none
COC(=O)C(Cc1ccc(O)cc1)NC(=O)C(C)Oc1ccccc1 (stereo not given)	CYP2C9 inh 57.9, CYP2C19 inh 94.2
Cc1onc(-c2ccccc2)c1C(=O)NCc1ccc2c(c1)OCO2	CYP2C9 inh 57, CYP2C19 inh 92
CCC(=O)Nc1cccc(NC(=O)CSc2nnnn2Cc2ccccc2)c1	CYP2C9 inh 53
Cn1c(=O)c2c(nc(CN3CCc4ccccc4C3)n2CCc2ccccc2)n(C)c1=O	none (no result: CYP2C19 act, CYP2C9 inh, CYP2C9 act, CYP2C19 inh)
COC(=O)C1C(=O)CC(C)(O)C(C(=O)OC)C1/C=C/c1ccccc1 (stereo not given)	none
COc1ccc(C2CC(=O)N3C(=C2C#N)SCC3(O)c2ccccc2)cc1 (stereo not given)	CYP2C9 inh 99.5, CYP2C19 inh 83.9
COc1cc(C(=O)NCC(=O)n2nc(C)cc2C)cc(OC)c1OC	none
O=S(=O)(c1cnc[nH]1)N1CCN(c2ccc(Cl)cc2)CC1	CYP2C9 inh 80.6, CYP2C19 inh 96.3
CCOC(=O)CSc1nc(C)c2ccc(C)cc2n1	none (no result: CYP2C19 act, CYP2C9 inh, CYP2C9 act, CYP2C19 inh)
O=C(Nc1ccccc1)N1CCN(Cc2ccc3c(c2)OCO3)CC1	none
O=C(COc1ccc(Cl)cc1)Nc1nc(-c2ccc(S(=O)(=O)N3CCOCC3)cc2)cs1	CYP2C9 inh 92, CYP2C19 inh 58
Cc1[nH]nc2c1C1(CCC(c3ccccc3)CC1)C(C#N)=C(N)O2 (stereo not given)	PLK1 inh 59.7
O=C(NNC(=O)c1sccc1-n1cccc1)c1cccc(Cl)c1	none
COc1ccc(N2CC(O)=C(c3n(C)c4ccccc4[n+]3C)C2=N)cc1	none
COc1ccc2c(c1)C1(Nc3ccccc3C(=O)N1c1ccccc1)C(=O)N2 (stereo not given)	CYP2C9 inh 87
Cc1ccc(S(=O)(=O)/C(C#N)=C/c2c(N3CCC(C(N)=O)CC3)nc3c(C)cccn3c2=O)cc1	CYP2C9 inh 80.5
N=c1c(C(=O)NCc2ccco2)cc2c(=O)n3ccccc3nc2n1Cc1ccc(Cl)cc1	CYP2C9 inh 64
CC(=O)C1=C(C)NC(SCC(=O)c2ccc(-c3ccccc3)cc2)=C(C#N)C1c1cccnc1 (stereo not given)	CYP2C9 inh 86.0, CYP2C19 inh 95.5
COc1ccc(CNC(=O)c2ccc3c(c2)N(C)C(=O)CS3=O)cc1 (stereo not given)	CYP2C9 inh 64
CCOC(=O)Cn1nc(-c2ccc(F)cc2)oc1=O	CYP2C19 inh 57.6
CC(=O)c1cccc(NC(=O)N2CCc3ccccc3C2)c1	CYP2C9 inh 56.5, CYP2C19 inh 68.3
CCOCCCNC(=O)C(NC(=O)CNC(C)=O)c1ccc(C)cc1 (stereo not given)	none
Cc1ccc(NC(=O)c2cccc(OCc3c(C)noc3C)c2)cc1	CYP2C9 inh 95.3, CYP2C19 inh 91.1
COc1ccc(N(C(=O)COc2ccccc2OC)S(=O)(=O)c2ccc(C)cc2)cc1	CYP2C9 inh 52.4
CCC(c1nnnn1Cc1ccco1)N1CCN(C(=O)c2ccco2)CC1 (stereo not given)	none
CCN(CC)S(=O)(=O)c1ccc(NC(=O)C(C)N(c2ccccc2)S(C)(=O)=O)cc1 (stereo not given)	none (no result: CYP2C19 act, CYP2C9 inh, CYP2C9 act, CYP2C19 inh)
COc1ccc2[nH]cc(CCN3C(=O)CCC3=O)c2c1	none
CS(=O)(=O)NCC(c1cccnc1)N1CCN(c2ccc(F)cc2)CC1 (stereo not given)	none (no result: CYP2C19 act, CYP2C9 inh, CYP2C9 act, CYP2C19 inh)
CCCc1cc(C(=O)NCc2ccccc2)no1	CYP2C19 inh 58 (no result: PLK1 inh, Plk1 PBD FP)
COC(=O)c1cc2c(=O)n3ccccc3nc2n(C(C)C)c1=N	none (no result: CYP2C19 act, CYP2C9 inh, CYP2C9 act, CYP2C19 inh)
CCOC(=O)c1ccc(NC(=O)COc2ccccc2OC)cc1	none
O=C(CSc1nnc(-c2ccc(Cl)cc2)n1Cc1ccco1)Nc1ccc2c(c1)OCCO2	none (no result: PLK1 inh, Plk1 PBD FP)
CN(C)c1cccc(C(=O)NCC2CCCO2)c1 (stereo not given)	none
COc1cccc(CNC(=O)Cn2cccc2)c1	none
Cn1c(NC(=O)c2cccc(C(F)(F)F)c2)cc(=O)n(C)c1=O	none (no result: CYP2C19 act, CYP2C9 inh, CYP2C9 act, CYP2C19 inh)
O=c1oc2ccccc2cc1C1=Nn2c(nnc2-c2cccnc2)SC1	none
Cc1ccc(N2CC(C(=O)NC3=NCCS3)CC2=O)cc1 (stereo not given)	none
Cc1ccc(C)c(N(CC(=O)NCCC2=CCCCC2)S(C)(=O)=O)c1	none
Cc1cccc(CN2CCC(CNC(=O)C3CCCN(S(=O)(=O)c4cnc[nH]4)C3)CC2)c1 (stereo not given)	none (no result: PLK1 inh, Plk1 PBD FP)
Cc1ccc(C(=O)Nc2c3c(nn2C(C)(C)C)CS(=O)(=O)C3)cc1C	CYP2C19 inh 98.8
O=C(Nc1ccc(N2CCN(C(=O)c3cccs3)CC2)c(Cl)c1)c1ccco1	CYP2C9 inh 54
Cc1ccc(CNC(=O)c2cn(C3CCCC3)c(=O)c3c2c2ccccc2n3C)o1	none
N#Cc1nc(-c2cccs2)oc1NCc1ccccc1Cl	CYP2C9 inh 57
O=C(Cn1cnc2c(nnn2Cc2ccc(Cl)cc2)c1=O)N1CCCc2ccccc21	none (no result: CYP2C19 act, CYP2C9 inh, CYP2C9 act, CYP2C19 inh)
Cc1snc(SCC(=O)N/N=C(\N)COc2ccc(F)cc2)c1C#N	none
CC(C)Nc1nc(NC(C)C)nc(C(N)=O)n1	none
CCn1c(SCC(=O)NCC(=O)Nc2ccc(F)cc2)nnc1-c1cccs1	CYP2C9 inh 93
COc1ccc(N2CC(C(=O)OCC(=O)NCc3ccccc3)CC2=O)cc1 (stereo not given)	none
CSc1ccccc1NC(=O)c1cc(-c2cccs2)on1	CYP2C9 act 2.7
COc1ccc(CCNC(=O)c2c(-c3ccccc3)noc2C)cc1OC	CYP2C9 inh 86, CYP2C19 inh 90 (no result: PLK1 inh, Plk1 PBD FP)
CCOC(=O)N1CCN(C(=O)CS(=O)Cc2nc(-c3ccc(C)cc3)oc2C)CC1 (stereo not given)	none
